# This is a sample that favours compounds with a hit; in the whole collection about 1.6% have one here.
# CCHF vOTU inh-1 = blocks the CCHF virus ovarian tumor domain protease. CCHFV vOTU protease, Pep-AMC fluorescence. inhibition, % at 11.5 µM. actives 0.55% (n = 370,000). AID 651958; note: 0% = vehicle wells with enzyme and 100% = no enzyme wells
# Mtb hypoxia rep = inhibitors of hypoxia-regulated fluorescent reporter in Mycobacterium tuberculosis; M. tuberculosis hypoxia-regulated fluorescent reporter, fluorescence; fluorescence inhibition, % (test concentration not listed); actives 0.1% (n = 300,000); AID 1159583; in the data active = fluorescence inhibition mostly above about 23%, no sharp cut-off; inactive = mostly below about 17%
# RN4220 kill = S. aureus RN4220 growth inhibition; actives 0.33% (n = 330,000); AID 1259311; OD600, 16 h; inhibition, % (no concentration beside the values); in the data active = inhibition above about 85%;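 note: plate controls were untreated cells for no effect and reference antibiotic for full effect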
# RecA intein inh = blocks M. tuberculosis RecA intein splicing; P9WHJ3; cell-free RecA intein splicing, fluorescence; inhibition, % (test concentration not listed); actives 0.75% (n = 290,000); AID 2221; in the data active = inhibition above about 30%;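 note: 0% = vehicle wells and 100% = reference inhibitor control wells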
# Target sequence (P9WHJ3 whole entry, looked up): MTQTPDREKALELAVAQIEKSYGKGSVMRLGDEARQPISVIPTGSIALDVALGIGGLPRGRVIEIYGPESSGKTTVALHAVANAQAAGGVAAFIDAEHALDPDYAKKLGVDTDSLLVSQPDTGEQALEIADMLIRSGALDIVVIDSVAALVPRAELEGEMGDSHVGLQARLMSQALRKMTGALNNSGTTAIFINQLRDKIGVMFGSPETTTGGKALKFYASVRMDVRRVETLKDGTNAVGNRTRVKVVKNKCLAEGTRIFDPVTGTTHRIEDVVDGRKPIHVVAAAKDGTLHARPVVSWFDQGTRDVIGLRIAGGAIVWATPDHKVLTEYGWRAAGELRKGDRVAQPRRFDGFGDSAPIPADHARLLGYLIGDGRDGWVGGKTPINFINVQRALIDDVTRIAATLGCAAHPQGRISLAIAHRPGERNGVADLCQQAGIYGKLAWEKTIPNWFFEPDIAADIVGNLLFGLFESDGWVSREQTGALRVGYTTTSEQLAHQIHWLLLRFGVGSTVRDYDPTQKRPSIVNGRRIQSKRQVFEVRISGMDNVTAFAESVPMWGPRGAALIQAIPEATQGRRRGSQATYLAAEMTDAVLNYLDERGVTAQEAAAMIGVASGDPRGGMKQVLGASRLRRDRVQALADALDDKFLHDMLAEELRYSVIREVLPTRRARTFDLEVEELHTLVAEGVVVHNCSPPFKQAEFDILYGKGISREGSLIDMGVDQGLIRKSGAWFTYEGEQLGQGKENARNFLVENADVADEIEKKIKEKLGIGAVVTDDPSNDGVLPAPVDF
# Sa ugtP lethal = kills S. aureus RN4220 lacking UgtP. S. aureus RN4220 ugtP deletion, OD600 growth, 16 h. growth inhibition, % (concentration not given with the values). actives 0.54% (n = 330,000). AID 1259309; in the data active = growth inhibition above about 68%;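 note: plate controls were untreated wells for no effect and antibiotic for full effect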
# BJeLR lethal = BJeLR cell viability loss | BJeLR (HRASV12) viability, CellTiter-Glo ATP luminescence, 48 h | inhibition, % (test concentration not listed) | actives 0.17% (n = 300,000) | AID 1554; in the data active = inhibition above about 50%
# CCHF vOTU inh-2 = confirmation of CCHF virus vOTU protease inhibitors; actives 17% (n = 1,900); inhibition, % at 11.5 µM; shares compounds with CCHF vOTU inh-1; Recombinant CCHFV vOTU, Pep-AMC fluorescence; AID 686976
# An asterisk follows results filed as active; · = no result shown. Cut-off read from the data, not from the text of the source, unless noted: active = inhibition above about 30%; inactive = the rest.
SMILES,CCHF vOTU inh-1,Mtb hypoxia rep,RN4220 kill,RecA intein inh,Sa ugtP lethal,BJeLR lethal,CCHF vOTU inh-2
Cn1c(=O)cc2c3c(c(N4CCCCC4)ccc31)C(=O)c1ccccc1-2,-3,8,4,-48,-7,6,·
COc1cc(/C=C2\SC(=S)N(CC(=O)O)C2=O)ccc1OS(=O)(=O)c1ccc(C)cc1,54*,-1,5,·,0,-7,8
CC1CN(C(C)CO)C(=O)c2cccc(NS(=O)(=O)c3cn(C)cn3)c2OC1CN(C)CC1CCCCC1 (configuration not stated),·,13,5,·,2,·,·
COc1ccc(C(CNC(=O)C(=O)NC2CCCCC2)N2CCN(C)CC2)cc1 (configuration not stated),32*,1,3,-5,2,2,-14
COc1ccc(OCc2cc(C(=O)NC3CCOCC3)no2)c2ccccc12,61*,6,3,30,2,6,22
Cc1ccc(NC(=O)Nc2ncccc2C)cc1,-10,-2,1,-1,0,2,·
C(=N\Nc1ncnc2sc3c(c12)CCC3)/c1ccncc1,34*,·,·,-2,·,-11,-4
COc1ccc(C(=O)N(Cc2ccco2)Cc2cccs2)c(O)c1,34*,12,13,1,-5,-6,-1
COc1cc(Cl)c(C)cc1NC(=O)CN1C(=O)C2CCCCC2C1=O (configuration not stated),32*,5,7,·,9,·,-14
Cc1c(NC(=S)N/N=C/c2cc([N+](=O)[O-])ccc2O)c(=O)n(-c2ccccc2)n1C,0,·,·,6,·,8,·
FC(F)(F)c1ccc(CNCCc2ccc3c(c2)OCO3)cc1,30*,-3,4,7,0,5,-14
COc1ccc(NC(=O)C=Cc2cc(Br)ccc2OC)cc1,·,8,34,·,12,·,·
Cc1ccc([C@@H]2CC(=O)[C@@H]3CN(S(=O)(=O)c4ccc(C)cc4)[C@H](c4ccc(Cl)cc4)C[C@@H]3N2S(=O)(=O)c2ccc(Cl)cc2)cc1,31*,·,·,·,·,·,-20
O=c1[nH]ncc(N/N=C\c2cccs2)c1Cl,30*,·,·,5,·,·,-8
CCC(C)C1C(C#N)=C(N)Oc2n[nH]c(-c3ccccc3)c21 (configuration not stated),4,-2,6,5,-14,3,·
CC(CN1CCC(Cc2ccccc2)CC1)C(O)c1ccc(O)cc1 (configuration not stated),·,5,4,·,0,·,·
Cc1ccc(O)c(C2=NNC(c3ccc(Cl)cc3)C2)c1 (configuration not stated),6,-5,28,4,17,3,·
CN(C)S(=O)(=O)c1cccc(NC(=S)Nc2cccc3cnccc23)c1,40*,0,5,5,9,-1,89*
COc1ccc(C=NNc2nnc(C)n2N)cc1OC(C)=O,·,11,0,·,14,·,·
COc1ccc(C=C(C#N)C(=O)Nc2cccc(C)c2C)cc1C(=O)O,·,-2,5,·,1,·,·
CCOC(=O)c1c(C)[nH]c(C(=O)CN(C)CC(=O)Nc2ccccc2C(F)(F)F)c1C,31*,-1,0,·,-2,·,0
COc1ccc(C(=O)C2CCCN(C(=O)c3cccc(N4CCCC4=O)c3)C2)cc1OC (configuration not stated),35*,15,4,-1,11,1,-17
Cc1cc(C(=O)N/N=C2\CC(=O)c3ccccc32)c(C)n1-c1ccc(F)cc1,61*,·,·,23,·,-8,19
O=C(C=Cc1ccccc1Cl)c1cccnc1,·,17,20,·,-3,·,·
CCOC(=O)N1CCN(c2ccc(C(C)=O)cc2F)CC1C (configuration not stated),31*,11,13,0,-6,1,-3
CC(C(O)c1ccccc1)N(C)C(=O)C(N)Cc1ccccc1 (configuration not stated),·,-1,4,·,4,·,·
CCc1ccc(C2CC=C(C(=O)O)C(c3ccccc3)N2S(=O)(=O)c2ccc(C)cc2)cc1 (configuration not stated),·,3,18,·,37,·,·
